Measurements: PubChem BioAssay (NCATS)
Inconclusive results are not listed. The source made the active and inactive calls. Unless noted, calls come from the whole dose curve; as a rule, active = well fitted curve in the direction sought with a large enough effect; inconclusive = small, poorly fitted or top-dose-only effect, or another doubt; inactive = no such curve, though single readings can be large; an effect the other way counts as inactive or inconclusive.

Assays:
[1] = qHTS for Inhibitors of Plasmodium falciparum (DD2) proliferation (AID 504314); note: potency is the fitted concentration of half-maximal effect;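 for activity, negative = inhibition: parasite DNA measured by SYBR Green fluorescence after red cell lysis; plate controls were DMSO vehicle for no effect and artemisinin wells for full effect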
Procedure, shortened: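 SYBR Green growth assay: 72 h compound exposure of infected red cells (2.5% hematocrit, 0.3% parasitemia), then lysis and overnight dye staining, fluorescence 485/535 nm. Values scaled between DMSO and 0.29 uM artemisinin controls.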

[2] = qHTS for Inhibitors of Plasmodium falciparum (7G8) proliferation (AID 504316); note: nearly all actives have a fitted effect of over 65% in size; note: potency is the fitted concentration of half-maximal effect
Procedure, shortened: (§1)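 Parasite growth measured as SYBR Green DNA fluorescence (ex 485, em 535 nm) after overnight lysis following 72 h culture at 37 °C, 0.3% parasitemia, 2.5% hematocrit. Values normalized against DMSO and 0.29 uM artemisinin controls, with plate-stack correction.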

[3] = qHTS for Inhibitors of Plasmodium falciparum (HB3) proliferation (AID 504318); note: nearly all actives have a fitted effect of over 60% in size; note: potency is the fitted concentration of half-maximal effect
Procedure, shortened: as §1

[4] = qHTS for Inhibitors of Plasmodium falciparum (CP250) proliferation (AID 504320);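 note: plate controls were DMSO vehicle for no effect and 0.29 µM artemisinin control for full effect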
Procedure, shortened: as §1

[5] = target: Atrial natriuretic peptide receptor 1 (Homo sapiens) (UniProt P16066); experiment: Natriuretic polypeptide receptor (hNpr1) antagonism - Pilot CMLD screen (AID 1347052; calls by dose curve;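 note: HEK293 cells with hNpr1 stimulated by hNppA peptide at 0.1 nM; cGMP level read as GloSensor luciferase luminescence after agonist stimulation; series mostly up to about 9.2 µM; % is set by controls: 0 for no effect and ±100 for the full control effect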)
Atrial natriuretic peptide receptor 1 (Homo sapiens), sequence (P16066 whole entry, looked up): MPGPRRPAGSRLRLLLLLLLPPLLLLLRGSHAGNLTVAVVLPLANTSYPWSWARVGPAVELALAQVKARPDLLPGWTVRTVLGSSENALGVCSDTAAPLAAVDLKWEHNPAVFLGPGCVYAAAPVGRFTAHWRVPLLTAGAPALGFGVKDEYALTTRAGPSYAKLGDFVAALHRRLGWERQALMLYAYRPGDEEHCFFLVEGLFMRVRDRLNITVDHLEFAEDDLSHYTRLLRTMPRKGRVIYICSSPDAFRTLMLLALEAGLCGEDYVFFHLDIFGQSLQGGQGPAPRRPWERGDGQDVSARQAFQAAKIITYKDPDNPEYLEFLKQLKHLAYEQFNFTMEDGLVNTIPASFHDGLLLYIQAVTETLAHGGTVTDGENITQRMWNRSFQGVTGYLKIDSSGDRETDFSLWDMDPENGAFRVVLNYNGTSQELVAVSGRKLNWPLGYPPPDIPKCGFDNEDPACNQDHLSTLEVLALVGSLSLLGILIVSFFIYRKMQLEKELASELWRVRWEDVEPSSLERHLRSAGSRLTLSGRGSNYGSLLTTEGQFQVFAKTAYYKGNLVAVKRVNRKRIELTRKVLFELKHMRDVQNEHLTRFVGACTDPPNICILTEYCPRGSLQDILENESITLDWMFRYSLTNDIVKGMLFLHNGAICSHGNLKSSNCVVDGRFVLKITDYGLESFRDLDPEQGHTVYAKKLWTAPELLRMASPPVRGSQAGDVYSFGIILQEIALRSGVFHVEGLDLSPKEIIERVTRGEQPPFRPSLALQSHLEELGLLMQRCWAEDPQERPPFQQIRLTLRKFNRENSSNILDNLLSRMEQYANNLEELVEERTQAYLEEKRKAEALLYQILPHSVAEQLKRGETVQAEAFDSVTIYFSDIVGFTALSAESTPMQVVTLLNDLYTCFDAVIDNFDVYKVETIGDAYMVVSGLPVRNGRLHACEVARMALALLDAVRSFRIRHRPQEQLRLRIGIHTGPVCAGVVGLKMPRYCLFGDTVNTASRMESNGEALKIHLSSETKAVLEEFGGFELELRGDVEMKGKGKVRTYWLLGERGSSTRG

CC(C)[C@@H](OCc1ccccc1)[C@H](C)C=NOC[C@@H](O)COCc1ccco1
inactive: Potency [1] | Potency [2] | Potency [3] | Potency [4] | Potency [5]

COC(=O)N[C@H](C[N+](=O)[O-])C(C)(C)C
inactive: Potency [1] | Potency [2] | Potency [3] | Potency [4] | Potency [5]

COc1cc(OC)c2c(c1)OC1Cc3cc(OC)c(OC)cc3C2O1 (stereo not given)
inactive: activity, negative = inhibition [1] -3.4% [at 1.12 µM] | Potency [2] | Potency [3] | Potency [4] | Potency [5]

C=CCCN1C(=O)NC(c2ccccc2)C(C(=O)OC)=C1C (stereo not given)
inactive: Potency [1] | Potency [2] | Potency [3] | Potency [4] | Potency [5]

CCOC(=O)CN1C(=O)NC(c2cccc(C(F)(F)F)c2)C(C(=O)OC)=C1C (stereo not given)
inactive: Potency [1] | Potency [2] | Potency [3] | Potency [4] | Potency [5]

CC(C)(C)Nc1oc(-c2ccccc2)nc1-c1ccccc1F
inactive: Potency [1] | Potency [2] | Potency [3] | Potency [4] | Potency [5]

CCCCC1=CC2=C(c3ccco3)C(=O)C(C)(OC(=O)c3ccc(OC)cc3)C(=O)C2=CN1Cc1ccc2c(c1)OCO2 (stereo not given)
inactive: activity, negative = inhibition [1] 4.29% [at 1.12 µM] | Potency [2] | Potency [3] | Potency [4] | Potency [5]

COC(=O)C1=C(C)N(Cc2ccccc2)C(=NCCc2c[nH]c3ccccc23)NC1c1ccc(Br)cc1 (stereo not given)
inactive: Potency [1] | Potency [2] | Potency [3] | Potency [4] | Potency [5]

COC(=O)CCCC1=CC2=C(c3ccccc3)C(=O)C(C)(OC(=O)C3CCCC3)C(=O)C2=CN1Cc1ccco1 (stereo not given)
inactive: Potency [1] | Potency [2] | Potency [3] | Potency [4] | Potency [5]

CCOC(=O)CN1C(=O)C2(CC(C)=C[C@@H](C)O2)c2c(Br)cccc21 (stereo not given in full)
inactive: Potency [1] | Potency [2] | Potency [3] | Potency [4] | Potency [5]

CC(CCC(=O)OC[C@H]1O[C@H](C#Cc2ccccc2)C=C[C@H]1Oc1ccc(C)cc1)=NO[C@@H](C)c1cn([C@H](CO)Cc2ccccc2)nn1
inactive: Potency [1] | Potency [2] | Potency [3] | Potency [4] | Potency [5]

COc1cc2c(cc1OC)[C@@H]1O[C@](CCCCN3C(=O)c4ccccc4C3=O)(C2)OC2=C1C(=O)c1ccccc1C2=O
active: Potency [1] 1340 nM | Potency [2] 1510 nM | Potency [3] 1510 nM
inactive: Potency [4] | Potency [5]

CC(C)[C@@H](OCc1ccccc1)[C@H](C)C=NO[C@H](C)c1cn([C@@H]2COC[C@@H]2O)nn1
inactive: Potency [1] | Potency [2] | Potency [3] | Potency [4] | Potency [5]

COCCN1C(=NCCc2cccnc2)NC(c2ccccc2)C(C(=O)OC)=C1C (stereo not given)
inactive: Potency [1] | Potency [2] | Potency [3] | Potency [4] | Potency [5]

CCN1C(=NCc2ccc3c(c2)OCO3)NC(CCc2ccccc2)C(C(=O)OC)=C1C (stereo not given)
inactive: Potency [1] | Potency [2] | Potency [3] | Potency [4] | Potency [5]

COc1cccc([C@H]2Oc3ccc(OC)cc3C(=NO[C@@H](C)c3cc(-c4c(C)cc(C)cc4C)no3)[C@H]2O)c1
inactive: Potency [1] | Potency [2] | Potency [3] | Potency [4] | Potency [5]

C[C@@H]1C=CCCO[C@]12C(=O)N(CC1CC1)c1ccccc12
inactive: Potency [1] | Potency [2] | Potency [3] | Potency [4] | Potency [5]

CCN1C(=O)[C@@H]2[C@H]3[C@H](O)[C@H](O)CC(=NOC[C@@H](O)COCc4ccco4)[C@@H]3CC[C@H]2C1=O
inactive: Potency [1] | Potency [2] | Potency [3] | Potency [4] | Potency [5]

CC(C)(C)c1ccc(O[C@@H]2[C@H](O)CO[C@H]2C=CC#Cc2ccccc2)cc1
inactive: Potency [1] | Potency [2] | Potency [3] | Potency [4] | Potency [5]

COC(=O)CC(Oc1c(C)n(C)c2ccccc2c1=O)c1ccccc1 (stereo not given)
inactive: Potency [1] | Potency [2] | Potency [3] | Potency [4] | Potency [5]

C[C@H]1COc2c(N3CCN(C)CC3)c(F)cc3c(=O)c(C(=O)NCc4ccco4)cn1c23
inactive: Potency [1] | Potency [2] | Potency [3] | Potency [4] | Potency [5]

COC(=O)C(C(=O)OC)[C@@H]1O[C@@]23COCC[C@]2(C)[C@@H]3c2ccccc21
inactive: Potency [1] | Potency [2] | Potency [3] | Potency [4] | Potency [5]

C=CCOC(=O)N[C@@H](c1cccs1)C(C(C)=O)C(C)=O
inactive: Potency [1] | Potency [2] | Potency [3] | Potency [4] | Potency [5]

CCCC[C@]12Cc3c(ccc4ccccc34)[C@H](O1)c1c(cc(C)oc1=O)O2
inactive: Potency [1] | Potency [2] | Potency [3] | Potency [4] | Potency [5]

C=CCC12OC3(OC)CC1[C@H](C)[C@@H](c1ccccc1)C2[C@]3(O)CC=C (stereo not given in full)
inactive: Potency [1] | Potency [2] | Potency [3] | Potency [4] | Potency [5]
